Reference: PubChem BioAssay (Tox21)
Results filed as inconclusive are left out. Entries that show only a call come without a potency. Active and inactive are the calls of the source. Calls come from the whole dose curve; as a rule, active = well fitted activation curve with a large enough effect in the repeat runs; inconclusive = weak or mixed curves; inactive = no such curve, though single readings can be large or run the other way.

molecular target: Nuclear receptor subfamily 1 group I member 3 (Homo sapiens) (UniProt Q14994); assay: qHTS assay to identify small molecule agonists of the constitutive androstane receptor (CAR) signaling pathway (AID 1224839); conditions: HepG2 hCAR CYP2B6-luciferase, agonist mode, 24 h; series mostly up to 42.5 µM; note: nearly all actives have a fitted effect of over 15% in size;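 for activation: HepG2 cells stably carrying human CAR and a CYP2B6 luciferase reporter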
Sequence (Q14994 whole entry, looked up): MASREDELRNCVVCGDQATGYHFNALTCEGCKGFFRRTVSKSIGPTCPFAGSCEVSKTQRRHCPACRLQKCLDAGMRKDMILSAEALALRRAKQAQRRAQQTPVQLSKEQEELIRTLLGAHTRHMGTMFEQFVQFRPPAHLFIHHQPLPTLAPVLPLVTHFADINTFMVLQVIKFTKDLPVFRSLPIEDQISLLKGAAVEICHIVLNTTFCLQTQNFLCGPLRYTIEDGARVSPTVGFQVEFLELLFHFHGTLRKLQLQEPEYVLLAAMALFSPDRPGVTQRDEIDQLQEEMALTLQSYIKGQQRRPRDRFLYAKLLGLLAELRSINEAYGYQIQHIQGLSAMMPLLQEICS
From the text: National Center for Advancing Translational Sciences [NCATS] NIH Chemical Genomics Center [NCGC] U.S. Environmental Protection Agency [EPA] National Institutes of Environmental Health Sciences [NIEHS] National Toxicology Program [NTP] Assay overview: The constitutive androstane receptor (CAR) is a nuclear receptor which regulates multiple drug metabolizing enzymes (DMEs) and transporters. Activating CAR will generally increase the transcription and subsequent translation of CYP2B6 and CYP3A4. These two DMEs represent about 50% of the drug metabolizing potential in the body. […] Recently, there have also been studies performed indicating CARs role in energy metabolism and cancer therapy. Therefore, inducing CARs activity could have a potential effect on diabetes and cancer. Identifying environmental toxins and compounds which modulate CAR, through the use of the Tox21 10K compound collection, will be an important step in determining the toxicity and potential therapeutic effects these factors will have on the human body.
Assay Protocol Summary: A double-stable (hCAR and CYP2B6-2.2kb) transfected cell line, derived from human hepatoma (HepG2) cells, was utilized for the duration of the quantitative high-throughput screens. The HepG2-CYP2B6-hCAR cells suspended in DMEM culture medium supplemented with 10% FBS, 5 ug/mL blasticidin, 0.5 mg/mL geneticin, 100 U/mL penicillin and 100 ug/mL streptomycin were dispensed at 2500 cells/4 uL/well in 1536-well white solid bottom plates using a Multidrop Combi. After the assay plates were incubated at 37 C/5% CO2 for 4 hrs, 23 nL of compounds at 15 concentrations (from 5-48 columns) or positive control (from 1 to 4 columns) were transferred to the assay plates using a Pintool station. One uL of PK11195, was added using a Flying Reagent Dispenser to generate a final concentration of 0.75 uM PK11195 inside each well. After a 24 hr incubation period at 37 C/5% CO2, four uL of ONE-Glo reagent was added into the assay plates using a Flying Reagent Dispenser. After a 30 min incubation period at room temperature, the luminescence intensity in the assay plates was measured using a ViewLux plate reader.
Potency is the fitted concentration of half-maximal effect.

Row | SMILES | Potency
1 | CCN(CC)CCOC(=O)C(c1ccccc1)C1CCCCC1 (stereo not given) | inactive
2 | CC(=O)c1ccc2c(c1)N(CCCN(C)C)c1ccccc1S2 | inactive
3 | C[N+]1(C)CCC(OC(=O)C(O)(c2ccccc2)C2CCCC2)C1 (stereo not given) | inactive
4 | CCCCC/C=C\C/C=C\CCCCCCCC(=O)NC(C)c1ccccc1 (stereo not given) | inactive
5 | CCO[C@H](Cc1ccc(OCCc2ccc(OS(C)(=O)=O)cc2)cc1)C(=O)O | inactive
6 | CCn1cc(C(=O)O)c(=O)c2cnc(N3CCNCC3)nc21 | inactive
7 | CCC(Cl)CCC(Cl)C(Cl)CC(Cl)C(Cl)C(Cl)CCl (stereo not given) | inactive
8 | CCOC(=O)C(F)(F)F | inactive
9 | CN(C)CCN(Cc1ccc(Cl)cc1)c1ccccn1 | inactive
10 | Nc1ncn([C@H]2C[C@H](O)[C@@H](CO)O2)c(=O)n1 | inactive
11 | COC(=O)C1=C(C)NC(COC(N)=O)=C(C(=O)OC(C)C)C1c1cccc(Cl)c1Cl (stereo not given) | inactive
12 | CCOc1ccc(N=Nc2ccc(/C=C/c3ccc(N=Nc4ccc(OCC)cc4)cc3S(=O)(=O)O)c(S(=O)(=O)O)c2)cc1 | inactive
13 | CCC(C)(C)CC | inactive
14 | O=[N+]([O-])c1cccc(S(=O)(=O)O)c1 | inactive
15 | CN(C)CCOC(c1ccccc1)c1ccc(Br)cc1 (stereo not given) | inactive
16 | CCCCCCCCCCCCCCOS(=O)(=O)O | inactive
17 | C=CC(=O)OCCOCCOCCOCCOC(=O)C=C | inactive
18 | CCOC(=O)C(=O)CCc1ccccc1 | inactive
19 | CC(C)OC(=O)C(C)N(C(=O)c1ccccc1)c1ccc(F)c(Cl)c1 (stereo not given) | 48.6 µM (active)
20 | COC(=O)c1ccc(I)cc1S(=O)(=O)NC(=O)Nc1nc(C)nc(OC)n1 | inactive

Row | SMILES | Potency
21 | CNC(=O)CN(CCN(CCN(CC(=O)[O-])CC(=O)NC)CC(=O)[O-])CC(=O)[O-].O.[Gd+3] | inactive
22 | OC[C@H]1O[C@@H](OCCc2ccc(O)cc2)[C@H](O)[C@@H](O)[C@@H]1O | inactive
23 | COCCCN1CCC(NC(=O)c2cc(Cl)c(N)c3c2OCC3)CC1 | inactive
24 | NS(=O)(=O)c1ccc(N2CCCCS2(=O)=O)cc1 | inactive
25 | Cn1c(=O)cc(Oc2ccc(F)cc2F)c2cnc(NCC(C)(C)O)nc21 | inactive
26 | Nc1ccccc1S(=O)(=O)c1ccccc1 | 68.6 µM (active)
27 | CCN(CC)CCNC(=O)c1cc(Br)c(N)cc1OC | inactive
28 | C=CC(=O)OCCOCCOC(=O)C=C | inactive
29 | Nc1ccc(N)c2c1C(=O)c1ccccc1C2=O | inactive
30 | CCCC(=O)Nc1ccc(O)c(C(C)=O)c1 | inactive
31 | COc1cccc(N(C)C(=S)Oc2ccc3c(c2)CCCC3)n1 | inactive
32 | NCc1ccccc1Sc1ccccc1CO | inactive
33 | CCC(CC)Nc1ccc(C)c(C)c1 | inactive
34 | O=C(NCCO[N+](=O)[O-])c1cccnc1 | inactive
35 | CCCCC(CC)COC(=O)CCCCCCCCC(=O)OCC(CC)CCCC (stereo not given) | inactive
36 | O=C1CCCCCCCCCCCC(=O)OCCO1 | inactive
37 | O=C(O)c1ccc(S(=O)(=O)O)cc1C(=O)O | inactive
38 | CCCCCCCCCCO[C@@H]1O[C@H](CO)[C@@H](O)[C@H](O)[C@H]1O | inactive
39 | O=C(O)C1(C(=O)Nc2ccc(Cl)cc2Cl)CC1 | 13.7 µM (active)
40 | C=CC1CC2C=CC1C2 (stereo not given) | inactive
